The list is not random: actives were taken first. Their share in the collection is about 22%.
Pf growth 48h – inhibits P. falciparum growth in the first generation, 48 h. P. falciparum luciferase growth in erythrocytes, 48 h. Potency, µM (titrated, usually from 28.7 µM), for inactives: top-dose activity change, negative = inhibition, hits mostly inhibitors. 310,000 tested, 5.9% active. AID 504832; further: potency means the concentration at half of the fitted maximal effect; on the % scale 0 is the no-effect control and ±100 the full control effect
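A one-generation exposure of luciferase-tagged malaria parasites in RPMI 1640/Albumax erythrocyte culture, 37 C and 5% CO2. Inhibition is inferred from decreased luminescence after adding detection reagent.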
Cycloheximide cs – counter-screen for Shiga toxin inhibitors: cycloheximide protein synthesis inhibition. max response, %. 300,000 tested, 12% active. cell reporter, cycloheximide protein synthesis inhibition counterscreen; in the data active means max response mostly above about 13%, no sharp cut-off; inactive means mostly below about 14%; further: read at 38.3 µM for the half of the compounds with a filed dose; 0% is about no effect
Pf growth 96h – P. falciparum growth inhibition at 96 hours; P. falciparum luciferase reporter growth, 96 h; 320,000 tested, 6.9% active; Potency, µM (top dose mostly 28.7 µM), inactives show top-dose activity change, negative = inhibition, hits mostly inhibitors; further: potency means the concentration at half of the fitted maximal effect; on the % scale 0 is the no-effect control and ±100 the full control effect
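Delayed-death screen, second-generation endpoint: infected erythrocytes, 2% hematocrit, 0.05% parasitemia final; 96 hours at 37 C, 5% CO2; luciferase detection reagent; luminescence decrease equals reduced growth.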
Shiga toxin inh – Shiga toxin inhibition; Vero cells, Shiga toxin protein synthesis inhibition reporter; inhibition, % at 38.7 µM; 290,000 tested, 9.2% active; in the data active means inhibition mostly above about 28%, no sharp cut-off; inactive means mostly below about 43%; further: 0% is about no effect
LmPK inh – inhibitors of Leishmania mexicana pyruvate kinase; Potency, µM (highest dose often 57.5 µM), without a hit: at the highest dose activity change, negative = inhibition, usual class: inhibitors; Q27686; purified LmPK, Kinase-Glo ATP luminescence, 1 h; 290,000 tested, 0.37% active; further: potency means the concentration at half of the fitted maximal effect; on the % scale 0 is the no-effect control and ±100 the full control effect
Target sequence (Q27686 whole entry, looked up): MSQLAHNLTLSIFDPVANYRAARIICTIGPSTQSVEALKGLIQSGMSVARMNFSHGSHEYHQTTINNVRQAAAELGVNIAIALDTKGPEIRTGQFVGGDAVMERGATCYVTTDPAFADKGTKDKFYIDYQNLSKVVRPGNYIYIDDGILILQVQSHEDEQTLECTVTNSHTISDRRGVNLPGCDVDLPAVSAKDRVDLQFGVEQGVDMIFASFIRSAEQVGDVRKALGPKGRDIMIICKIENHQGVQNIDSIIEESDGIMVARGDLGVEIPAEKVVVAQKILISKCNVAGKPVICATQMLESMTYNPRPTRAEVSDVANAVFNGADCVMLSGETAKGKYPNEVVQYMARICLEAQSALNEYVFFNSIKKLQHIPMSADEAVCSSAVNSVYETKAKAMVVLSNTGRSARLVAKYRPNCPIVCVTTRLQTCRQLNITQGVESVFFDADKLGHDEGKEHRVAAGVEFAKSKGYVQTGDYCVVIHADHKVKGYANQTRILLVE
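ATP generated from ADP (0.1 mM) and PEP (0.5 mM) by 0.1 nM LmPK over 1 h at room temperature (pH 7.2 imidazole buffer) was detected by coupled luciferase luminescence. Values were normalized to uninhibited and no-enzyme wells.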
Active calls of the source: *; u = inconclusive; x = no result given. Unless noted, the call rests on the fitted dose curve; in most records, active means well fitted inhibition curve with a large enough effect; inconclusive means small, poorly fitted or top-dose-only effect, or another doubt; inactive means no such curve, though single readings can be large or run the other way.

SMILES	Pf growth 48h	Cycloheximide cs	Pf growth 96h	Shiga toxin inh	LmPK inh
CCC(C)n1c(SCC(=O)NC2CCS(=O)(=O)C2)nc2ccccc2c1=O (configuration not stated)	u	x	-29%	x	x
CCCCc1nc(Cl)c(C#N)c2c1CSC(C)(C)C2	6%	-1	18%	-9	1%
C=CCC(O)(CC=C)CNC(=O)c1ccc(OC)c(OC2CCN(C(C)=O)CC2)c1	-5%	-1	u	-4	0%
Cc1ccc(OCCn2cccc2/C=C2/C(=O)NC(=O)N(Cc3ccco3)C2=O)cc1	36%	22*	u	37*	10%
COc1cc(OC)c(NC(=O)c2ccc3c(SCC(=O)O)c4c(nc3c2)CCCC4)cc1Cl	5.2µM*	-3	226%	-12	4%
CC(=O)C(Sc1nn(C)c(=S)s1)C(=O)Nc1ccccc1 (configuration not stated)	120%	51*	u	113*	14%
O=C(c1ccco1)N1N=C(c2ccccc2)CC1c1ccc2nccnc2c1 (configuration not stated)	u	16*	7.4µM*	31	0%
O/N=C/c1nc2cc(Cl)ccc2o1	10%	23	44%	67	-1%
COc1cc(C(=O)OCC(=O)Nc2ccc(C)cc2)cc(OC)c1OC	x	-5	0%	-6	-1%
Cc1ccc(C)c(-c2ccc(=O)n(Cc3c(F)cccc3Cl)n2)c1	-21%	16	u	28	4%
COc1ccc(/C=C2/N=C3CCCCCN3C2=O)cc1	5%	30*	-8%	75*	0%
Cc1cc(-c2nc3ncccc3o2)ccc1NC(=O)CC(C)C	8%	7	4.1µM*	10	-7%
[2H]c1c([2H])c([2H])c(-c2nc(N3CCCCCC3)sc2C(=O)c2ccccc2)c([2H])c1[2H]	u	-4	4.1µM*	-12	1%
CSc1ccc(C(=O)/C=C/c2ccc(N)cc2)cc1	187%	55*	67%	77*	u
NS(=O)(=O)c1ccc(CCNc2ccnc3cc(Cl)ccc23)cc1	12µM*	32*	10%	-13	6%
CC(SC1=NCCN1S(=O)(=O)c1ccccc1)c1ccccc1 (configuration not stated)	-23%	1	13µM*	-5	-4%
CC(=O)c1cn(CCOc2cc(C)ccc2C)c2ccccc12	u	-2	u	-7	-1%
NC(=O)c1cccc(C(N)=O)n1	8%	-1	8.3µM*	13	4%
Cc1ccc(OCC(=O)c2cc(C)n(Cc3cccs3)c2C)c([N+](=O)[O-])n1	-4%	36*	-5%	31	1%
Cc1c(C(=O)NCCCN2CCOCC2)oc2ccc(S(=O)(=O)N3CCOCC3)cc12	-27%	1	11%	-20	3%
COc1ccc(C(=O)OCC(=O)Nc2ccc(OC(F)F)cc2)c(OC)c1	4%	-5	x	-17	1%
Cc1ccc(OCC(=O)Nc2sc3c(c2C#N)CCC3)cc1	117%	53*	58%	122*	6%
N#C/C(=C1\CCCN1)c1ccc2ccccc2n1	13%	29	-13%	18	3%
Cc1nnc(N2C(=O)C(O)=C(C(=O)c3ccco3)C2c2ccc(F)cc2)s1 (configuration not stated)	-4%	-2	u	-5	1%
Cn1c(SCC(=O)c2ccccc2)ncc(C(=O)Nc2ccccc2)c1=O	0%	x	28%	x	x
SMILES	Pf growth 48h	Cycloheximide cs	Pf growth 96h	Shiga toxin inh	LmPK inh
CC1S/C(=N/N=C/c2cccs2)NC1=O (configuration not stated)	4%	16*	11%	20*	3%
Cc1ccccc1Oc1ncnc(N)c1[N+](=O)[O-]	-3%	3	u	-7	12%
CCC(=NCc1ccccc1)C1=C(O)C(C(=O)OC)C(C)(C)CC1=O (configuration not stated)	7%	2	12µM*	-8	9%
O=C(NNC(=O)c1ccco1)c1cccc(Br)c1	u	9	u	-15	-11%
COC(CNS(=O)(=O)c1ccc(Cl)cc1)c1ccccc1 (configuration not stated)	-12%	-2	13µM*	-8	-3%
Cc1ccc(C(=O)OCn2ncc(Cl)c(Cl)c2=O)cc1	u	-11	u	-30	6%
CC(C)C(c1nnnn1C1CCCC1)N1CCc2ccccc21 (configuration not stated)	u	-4	u	-22	5%
CC(C)C(=O)Nc1ccc(NC(=O)c2cc3ccccc3o2)cc1	51%	19*	x	62*	0%
COc1cc(CN2CCN(C(=O)c3ccc(-c4ccccc4)cc3)CC2)cc(OC)c1OC	14%	19*	-4%	98*	-2%
Cc1nc(NC(=O)c2oc3ccccc3c2C)sc1C(=O)N(C)C	274%	40*	-25%	52*	-5%
Cn1c2ccccc2c2cc(/C=N/NC(=O)c3cc(O)ccc3O)ccc21	u	12*	u	18	0%
Cc1ccc(NC(=O)c2cccc(C(=O)Nc3ccc(C)c(C)c3)n2)cc1C	u	-3	u	-4	6%
COc1ccccc1C(=O)Nc1ccnn1C1CCN(C(=O)c2ccoc2C)CC1	15%	15*	u	13	-3%
CC(C)C[C@H](NC(=O)[C@@H](Cc1c[nH]c2ccccc12)NC(=O)[C@H](Cc1ccc(O)cc1)NC(=O)[C@H](CO)NC(=O)[C@H](Cc1c[nH]c2ccccc12)NC(=O)[C@H](Cc1cnc[nH]1)NC(=O)[C@@H]1CCC(=O)N1)C(=O)N[C@@H](CCCN=C(N)N)C(=O)N1CCC[C@H]1C(=O)NCC(N)=O	x	-2	x	-5	x

From PubChem BioAssay
